Compounds without any hit were thinned out: in the full panel of roughly 83,000, 20% have a hit.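 Activity criterion: percent growth below 10, measured after cells in 96-well plates were exposed to a single compound concentration for 48 hours.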 Unmarked numbers belong to inactive results. Calls of active or inactive are those of the source.

The text below walks through data of PubChem BioAssay (NCI).

This experiment has as its system NCI-H460 lung. Description: NCI-60 one-dose screen, 48 h (100 = growth as untreated, 0 = no growth, -100 = all killed). The conditions noted are these: 10 µM unless noted.
Consider `C=C1C(=O)O[C@H]2[C@H]1CC/C(COC(=O)NCc1ccc(Cn3c(=O)sn(CCCC)c3=O)cc1)=C\CC[C@@]1(C)O[C@@H]21`, for which the growth is 95.4%.

For `O=C(Nc1ncc(Cc2ccccc2)s1)c1cc(-c2ccccc2)nc2ccccc12`, the growth was 101%.

Turning to `CC(=O)Oc1ccccc1C(=O)N(Cc1ccc2c(Cl)cc(Cl)c(O)c2n1)c1ccccc1`, the growth is 29.7%. As for `O=C(Nc1ccccc1)Nc1ccccc1CNc1nc(Nc2ccc(OCCN3CCCC3)cc2)ncc1Cl`, the figure is -37.7% (active); as for `C#Cc1ccc(NC(=O)Cc2ccc(/C=C/C(=O)c3nccn3C)cc2)cc1`, 22.6%.

Turning to `O=C(O)c1nn(-c2ccc(Cl)cc2)nc1N1CCCC1`, the growth is 101%.

For the molecule `CCc1ccc(Cc2cnc(NC(=O)c3cc(C)oc3C)s2)cc1`, the growth was 18.6%.

As for `O=C(NCCN1CCOCC1)c1cncnc1Nc1ccc2c(ccn2Cc2ccccn2)c1`, the growth was 103%. To `CC/C(=C(/c1ccc(Cl)cc1)c1ccc(OCCN2CCCCCC2)cc1)c1ccccc1` belongs 56.4%; to `CC(=O)OCC(=O)O[C@@H]1C[C@]2(C(C)C)O[C@@]1(C)[C@@H]1CC[C@@H](C)[C@H]1[C@@H]2OC(=O)/C=C/c1ccccc1`, 90.2%. To `COc1ccc(C(=O)/C=C/c2ccc(C)cc2)cc1S(N)(=O)=O` belongs 53.5%; to `Cc1ccc(Nc2oc(-c3ccccc3)nc2[P+](c2ccccc2)(c2ccccc2)c2ccccc2)cc1`, -81.7% (active). As for `COc1ccc(N/N=C/c2ccc3c(c2)Sc2ccccc2N3C)cc1`, the figure is 28.9%.
